Source: publication PMC4336329 (PLoS ONE, 2015)
The whole screen tested about 310,000 compounds, of which about 14,000 (4.5%) showed an effect of 50% or more. Effects have a minus sign here. The entries come from a sample that favours strong results as a whole.

target: human ether-à-go-go-related gene (hERG) potassium channel (human, UniProt Q12809); experiment: primary screen, population patch clamp on CHO cells stably expressing hERG; higher = less effect of the substance
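Note: peak tail current of the secondary pulse compared with the same well before compound.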

Sequence of human ether-à-go-go-related gene (hERG) potassium channel (Q12809 whole entry, looked up): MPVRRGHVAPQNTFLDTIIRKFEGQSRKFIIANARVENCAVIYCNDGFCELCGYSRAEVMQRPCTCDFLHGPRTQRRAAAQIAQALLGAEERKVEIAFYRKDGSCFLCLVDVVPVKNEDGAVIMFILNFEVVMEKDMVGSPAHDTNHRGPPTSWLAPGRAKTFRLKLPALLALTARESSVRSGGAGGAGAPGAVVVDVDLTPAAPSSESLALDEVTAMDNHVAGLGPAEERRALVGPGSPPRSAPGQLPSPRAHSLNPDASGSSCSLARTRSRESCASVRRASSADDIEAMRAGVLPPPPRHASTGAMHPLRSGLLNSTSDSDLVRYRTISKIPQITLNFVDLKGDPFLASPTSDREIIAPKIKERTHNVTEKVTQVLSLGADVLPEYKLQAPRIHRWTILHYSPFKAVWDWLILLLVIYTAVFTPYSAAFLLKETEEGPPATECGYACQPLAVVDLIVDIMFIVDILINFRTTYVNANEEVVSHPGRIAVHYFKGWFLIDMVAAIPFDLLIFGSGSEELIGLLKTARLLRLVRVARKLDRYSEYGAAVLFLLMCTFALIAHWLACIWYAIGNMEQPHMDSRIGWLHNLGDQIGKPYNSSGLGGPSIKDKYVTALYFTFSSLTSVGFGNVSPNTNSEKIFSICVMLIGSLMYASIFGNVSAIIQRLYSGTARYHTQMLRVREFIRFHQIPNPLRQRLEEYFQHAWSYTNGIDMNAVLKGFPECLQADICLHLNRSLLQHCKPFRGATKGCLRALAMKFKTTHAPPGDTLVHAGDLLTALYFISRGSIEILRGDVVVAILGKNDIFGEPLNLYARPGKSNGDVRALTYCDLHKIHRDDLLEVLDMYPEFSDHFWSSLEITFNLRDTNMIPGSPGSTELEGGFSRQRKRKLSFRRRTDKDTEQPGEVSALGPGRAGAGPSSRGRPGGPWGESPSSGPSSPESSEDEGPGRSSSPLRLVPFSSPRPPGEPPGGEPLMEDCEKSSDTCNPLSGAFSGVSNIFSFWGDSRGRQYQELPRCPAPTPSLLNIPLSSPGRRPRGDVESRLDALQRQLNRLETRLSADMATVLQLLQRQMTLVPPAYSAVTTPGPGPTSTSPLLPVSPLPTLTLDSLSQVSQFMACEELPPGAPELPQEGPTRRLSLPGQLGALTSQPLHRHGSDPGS

Row | SMILES | hERG current change (%, negative = inhibition) at 10uM
1 | Cc1c(NC(=O)C(C)n2cc([N+](=O)[O-])cn2)c(=O)n(-c2ccccc2)n1C (stereo not drawn) | 19.4%
2 | Cc1ccc(S(=O)(=O)N2CCCCC2)cc1NC(=O)COC(=O)C1CC2C=CC1C2 (stereo not drawn) | -62%
3 | CCOc1ccccc1C(=O)NC1CC2CCCC(C1)N2C1CC1 (stereo not drawn) | -19%
4 | CCOc1ccc(CNC(=O)CCC(=O)n2ncc3ccc(Cl)cc32)cc1 | -1.82%
5 | CCCCn1nc(C(=O)NCc2ccccc2CN2CCCC2)c2ccccc2c1=O | -64.6%
6 | O=C(CCNC(=O)c1ccco1)NCCc1ccc(Cl)cc1 | -1.83%
7 | CS(=O)(=O)N1N=C(c2ccc3nccnc3c2)CC1c1ccccc1 (stereo not drawn) | -7.62%
8 | COc1cccc(N2CC(C(=O)N3CCC4(CC3)CC(=O)c3ccccc3O4)CC2=O)c1 (stereo not drawn) | -53.5%
9 | CC(=O)c1c(C)[nH]c(C(=O)Nc2nc(-c3ccc(-c4ccccc4)cc3)cs2)c1C | 19.3%
10 | COCCn1c(C)cc(/C=N/NC(=O)c2cc3ccccc3cc2O)c1C | 10.3%
11 | CCc1ccc(CNC(=O)c2ccc(OC)c(OC3CCN(C(C)C)CC3)c2)nc1 | -7.31%
12 | NC(=O)C[n+]1cccc2ccccc21.[I-] | 9.16%
13 | Cc1ccc2c(c1)C(C)CC(C)(C)N2C(=O)CN1CCN(C)CC1.O=C(O)C(=O)O (stereo not drawn) | -23.6%
14 | CC(C)NC(=O)CN1CCN(Cc2nc(-c3cccs3)no2)CC1 | 19.9%
15 | COc1cccc(C2CC(c3ccc(Br)cc3)=NN2C(=O)c2ccncc2)c1OC (stereo not drawn) | -29.7%
16 | COc1ccc(C(=O)NCC(=O)OCC(=O)c2ccc(Cl)cc2)cc1OC | -58.6%
17 | C=CCSc1nc2ccccc2n2cnnc12 | -18.5%
18 | COc1cc(Br)c(CC(=O)NC2CC2)cc1OC | 17.8%
19 | S=c1[nH]nc(Cc2ccccc2)n1Cc1ccco1 | -5.08%
20 | Cc1cccnc1NC(=O)c1ccc(Cl)c(S(=O)(=O)N2CCCCC2)c1 | -21.7%
21 | O=C(NCc1ccco1)c1c2c(nc3ccccc13)CCC2 | -24.8%
22 | O=C(NCC1CCCO1)C(=O)N/N=C/c1c(F)cccc1Cl (stereo not drawn) | 8.04%
23 | O=C(N/N=C/c1cccs1)c1cncc(Br)c1 | -10.1%
24 | CC(=O)c1cccc(NC(=O)c2cc(-c3cccs3)on2)c1 | 27%

Row | SMILES | hERG current change (%, negative = inhibition) at 10uM
25 | CN(C)CCN=Cc1c(O)n(Cc2ccccc2)c(=O)c2ccccc12 | -52.2%
26 | O=C1C2=C(SCCS2)C(=O)N1CCCO | 4.66%
27 | O=C(NC1CCN(Cc2ccccc2)CC1)c1ccccc1 | -33.3%
28 | O=C(CSc1nc2ccccc2c(=O)n1CC1CCCO1)NCc1ccc2c(c1)OCO2 (stereo not drawn) | -30.2%
29 | O=c1oc2ccccc2c(Cl)c1CN1CCCCC1 | 24.1%
30 | Cc1ccc(CN2CC(C(=O)N(C)CC(=O)Nc3cccc(F)c3)CC2=O)cc1 (stereo not drawn) | -7.16%
31 | CC1CCCCC1NC(=O)c1ccc(S(=O)(=O)NCC2CCCO2)cc1 (stereo not drawn) | -10.7%
32 | Cc1c(N/C=C/C(=O)C(F)(F)F)c(=O)n(-c2ccccc2)n1C | 20.2%
33 | Cc1ccc(-c2nc(CSc3nc4ccccc4c(=O)n3C)cs2)cc1 | 9.52%
34 | C=CCn1c(SCC(=O)Nc2ccc(S(N)(=O)=O)cc2)nnc1-c1cnccn1 | 13%
35 | O=C(NCC(=O)N1CCN(C/C=C/c2ccccc2)CC1)c1ccc(OC(F)F)cc1 | -79.5%
36 | COc1cc(-c2nc3c[n+](CC(=O)c4ccccc4)ccc3n2C)cc(OC)c1OC.[Br-] | 0.461%
37 | CC(C)Cn1nc(C(=O)OCC(=O)NCC(F)(F)F)c2ccccc2c1=O | -78.2%
38 | COc1cccc(CN2CCC(n3nccc3NC(=O)CCCc3ccccc3)CC2)c1 | -71.3%
39 | O=C1CC(c2ccccc2)CC(O)=C1C=NC1CCCC1 (stereo not drawn) | -5.2%
40 | C/C=C/c1ccc(OCCCNC2CCCC2)c(OC)c1.O=C(O)C(=O)O | -57.6%
41 | COc1cccc(NC(=O)CSc2nnc(Cc3cccn3C)n2-c2ccc(F)cc2)c1 | -15.5%
42 | Cc1ccc2c(CN(C)Cc3cccc(Cl)c3)cc(=O)oc2c1C | 12%
43 | CCc1ccc(-n2cc(-c3ccc(F)cc3)[n+]3c2SCCC3)cc1.[Br-] | -71.7%
44 | CN(C)c1ccc(C(CNC(=O)c2ccccc2F)c2c[nH]c3ccccc23)cc1 (stereo not drawn) | -8.6%
45 | Cc1cccc(NC(=O)c2ccc(S(=O)(=O)N3CCOCC3)cc2)n1 | 19.5%
46 | COCCN(CC(=O)NC1CCCCC1)C(=O)CCCC(=O)Nc1ccccn1 | 10%
47 | CCN1CCN(C(=O)N2CCOCC2)CC1 | 15.5%
48 | Cc1ccccc1Cn1c2ccccc2c2cnn(CC(=O)NCCCN3CCN(C)CC3)c(=O)c21 | -3.23%
